Reference: PubChem BioAssay (NCI)
Compounds without any hit were thinned out: in the full panel of roughly 83,000, 20% have a hit.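 Cells were grown in 96-well plates and exposed to the test compound at a single concentration for 48 hours; results are reported as percent growth, with values below 10 considered active.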 A number with no mark means an inactive call. Active and inactive are the calls of the source.

Key:
Assay in all cases: NCI-60 one-dose screen, 48 h (100 = growth as untreated, 0 = no growth, -100 = all killed)
Conditions in all cases: 10 µM unless noted
NCI-H23 lung = test system: NCI-H23 lung
NCI-H226 lung = test system: NCI-H226 lung
NCI-H322M lung = test system: NCI-H322M lung
HOP-62 NSCLC = test system: HOP-62 NSCLC
NCI-H460 lung = test system: NCI-H460 lung
HOP-92 NSCLC = test system: HOP-92 NSCLC
NCI-H522 lung = test system: NCI-H522 lung
A549/ATCC NSCLC = test system: A549/ATCC NSCLC
786-0 renal = test system: 786-0 renal
COLO 205 colon = test system: COLO 205 colon
DU-145 prostate = test system: DU-145 prostate
K-562 leukemia = test system: K-562 leukemia
MALME-3M melanoma = test system: MALME-3M melanoma
MDA-MB-231 breast = test system: MDA-MB-231 breast
RXF 393 renal = test system: RXF 393 renal
SF-268 CNS = test system: SF-268 CNS
SF-295 CNS = test system: SF-295 CNS
UACC-257 melanoma = test system: UACC-257 melanoma
M14 melanoma = test system: M14 melanoma

Compound | growth (NCI-H23 lung) | growth (NCI-H226 lung) | growth (NCI-H322M lung) | growth (HOP-62 NSCLC) | growth (NCI-H460 lung) | growth (HOP-92 NSCLC) | growth (NCI-H522 lung) | growth (A549/ATCC NSCLC) | growth (786-0 renal) | growth (COLO 205 colon) | growth (DU-145 prostate) | growth (K-562 leukemia) | growth (MALME-3M melanoma) | growth (MDA-MB-231 breast) | growth (RXF 393 renal) | growth (SF-268 CNS) | growth (SF-295 CNS) | growth (UACC-257 melanoma) | growth (M14 melanoma)
CCN(C(=O)CN1CCN(c2cc3c(cc2F)c(=O)c(C(=O)O)cn3C2CC2)CC1)c1nc(-c2ccc(OC)cc2)cs1 | 66% | 85.8% | 38.8% | 80.9% | -2.51% (active) | 40% | 49% | 11.4% | 102% | 63.7% | 35.7% | 32.5% | 66.1% | 68.5% | 74.9% | 59.8% | 94.6% | 43.1% | 48.7%
N#CC1=C(N)Oc2c(ccc3ccccc23)C1c1cccs1 (stereo not drawn) | 18% | 40.9% | 39.1% | 25.5% | 0.254% (active) | 35.5% | -0.254% (active) | 22.5% | 31.9% | -54.9% (active) | -21.2% (active) | 0.938% (active) | 36.4% | -9.69% (active) | 8.35% (active) | 9.29% (active) | 24.7% | 75.1% | 17.3%
COc1ccc(/C(=C/c2ccc3ccccc3c2)c2nn[nH]n2)cc1OC | 31.5% | 81.1% | 40.1% | 27.8% | 14.1% | 5.89% (active) | -2.85% (active) | 25.4% | 40.4% | -2.4% (active) | 20.9% | 17.8% | 49.1% | 44.8% | -13.3% (active) | 53.3% | 4.59% (active) | 66.3% | 10.9%
O=C1c2ccccc2-c2nccc3cc(Cl)nc1c23 | -62.3% (active) | 48.2% | 95.7% | 47.6% | 40.2% | 21.2% | -75.9% (active) | 73% | 71.1% | 54.7% | 37.3% | -6.02% (active) | -65.6% (active) | 78.7% | -43.1% (active) | 24.6% | 53.2% | 58.6% | -63.4% (active)
O=C1c2cc3c(cc2-c2c1c1cc(Cl)c(Cl)cc1c(=O)n2CCCn1ccnc1)OCO3 | -19.4% (active) | -3.81% (active) | 22.9% | -19.5% (active) | 6.51% (active) | 29.5% | 1.51% (active) | 3.18% (active) | -3.17% (active) | 6.24% (active) | 8.73% (active) | 16.3% | 23.2% | 41.4% | 3.03% (active) | 17.7% | -17.4% (active) | -17.1% (active) | -11.1% (active)
COc1ccc2nc3cc(Cl)ccc3c(NCCNCC(O)CO)c2c1 (stereo not drawn) | 23.6% | 43.1% | 20.6% | 31.5% | 0.301% (active) | 13.1% | 3.19% (active) | 14.6% | 29.3% | 0.893% (active) | 31.6% | 10.8% | 28.7% | 20% | 9.56% (active) | 28.8% | 45.6% | 32.5% | 28%
Nc1nc2c(c3ncccc13)C(c1cccc(Br)c1)Cc1ncccc1-2 (stereo not drawn) | 39.5% | 72% | 41.6% | 20.3% | 10.6% | 67.2% | -12.4% (active) | 9.92% (active) | 21.3% | -36.1% (active) | 19.8% | 10.3% | 58.4% | 20.4% | -7.52% (active) | 56.4% | 7.75% (active) | 37.9% | 11.2%
C=C1CCC2C3(C)COC(c4ccc(OC)cc4Br)OC3CCC2(C)C1/C=C/C1=CCOC1=O (stereo not drawn) | 52.7% | 63.1% | 97.6% | 97.3% | 65% | 84.8% | 63.8% | 58.2% | 77.6% | 118% | 86.6% | 31.1% | 93.9% | 78.7% | 90% | 89% | 60.6% | 58.3% | 87.3%
COc1cc(C2CC(=O)Nc3c2cnn3Cc2ccco2)cc2c1OCCO2 (stereo not drawn) | 96.6% | 92.4% | 82.5% | 88.3% | 76.6% | 109% | 44.4% | 80.6% | 98% | 81.2% | 104% | 29.6% | 102% | 101% | 62.4% | 82.5% | 62% | 82.2% | 70.5%
CC(=O)Oc1ccc(Nc2c3ccccc3nc3ccccc23)cc1 | 11.9% | -59.2% (active) | 19.9% | 11.2% | -26.5% (active) | -3.96% (active) | -69.7% (active) | -23.7% (active) | 16.5% | 3.96% (active) | 8.74% (active) | 6.78% (active) | -33.2% (active) | 23.6% | -2.55% (active) | 22% | -21.8% (active) | -25.7% (active) | 20.7%
O=C(Nc1cccc2[nH]c(C(F)(F)F)nc12)c1ccc(Br)cc1F | 1.94% (active) | 36.4% | 57% | 45.3% | 15.1% | -14.9% (active) | -7.83% (active) | 16.7% | 35.8% | 26% | 46.8% | 13% | 17.9% | 30.7% | 51.8% | 29.1% | 35.3% | 40.1% | 48.7%
CC/C=C\C[C@H](O)C/C=C1/C(=O)C=C[C@@H]1C/C=C\CCCC(=O)NC | -18.8% (active) | -41.1% (active) | 20.7% | -24.3% (active) | -49.9% (active) | 48.4% | -15.6% (active) | -36.7% (active) | -39.1% (active) | -25.2% (active) | 15% | 0.291% (active) | -27.9% (active) | 26.5% | -79.1% (active) | 27.7% | 8.54% (active) | -19% (active) | 6.09% (active)
O=C(CCCN1CCOCC1)Nc1ccc(Cn2nnc3c2C(=O)c2nnn(Cc4ccc(NC(=O)CCCN5CCOCC5)cc4)c2C3=O)cc1 | -6.94% (active) | 97.8% | 21% | 73.9% | 22.4% | -20.9% (active) | -34.9% (active) | 83.8% | 101% | -70.5% (active) | 82.3% | 20.9% | -74.3% (active) | 5.78% (active) | 84.5% | 23.4% | 79.3% | -88% (active) | 60.6%
O=c1ccc2cc3ccccc3cc2[nH]1 | 93.1% | 94% | 114% | 95.4% | 93.8% | 84.8% | 98.8% | 102% | 103% | 121% | 100% | 57.6% | 112% | 101% | 93.7% | 75.5% | 95.4% | 96.5% | 101%
COc1cc(-c2cnc3nonc3n2)c(OC)c2c1OCO2 | 95.4% | 95.6% | 90.9% | 101% | 102% | 97.9% | 78.7% | 94.1% | 104% | 113% | 113% | 49.2% | 91.5% | 89.4% | 90.9% | 99% | 104% | 93.6% | 107%
O=C1C[C@H](N2C(=O)c3ccccc3S2(=O)=O)C2CO[C@@H]1O2 | 89.3% | 96.1% | 103% | 92.6% | 103% | 98.4% | -45.6% (active) | 89.1% | 96.9% | 64.1% | 87.8% | 55.6% | 97.2% | 110% | 86.8% | 102% | 93.7% | 84.3% | 84.2%
COc1cc(/C=N/N(C)C)ccc1O | 105% | 91.5% | 99.1% | 91.4% | 105% | -18.7% (active) | 87.7% | 84.1% | 109% | 108% | 110% | 101% | 105% | 93.1% | 105% | 101% | 104% | 89.1% | 108%
